TGFb inhibitor: inhibitors of TGF-b signaling; HepG2 CAGA-GFP TGF-b/SMAD3 reporter, GFP fluorescence, 18 h; TGF-beta stimulated, 500 pg/mL final; Potency, µM (series often up to 46.1 µM), for inactives: at the highest dose activity, negative = inhibition, usual class: inhibitors; 410,000 tested, 1.2% active; AID 588855; further: potency means the concentration at half of the fitted maximal effect; on the % scale 0 is the no-effect control and ±100 the full control effect; nearly all actives have a fitted effect of over 65% in size
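HEPG2 CAGA-GFP, 1000 cells/well; 2 h settle, 37 C; cpd via pin tool; TGF-b 500 pg/mL final; 18 h, 37 C; GFP imaging ex488/em500-530; %Activity normalised to -TGF-b and +DMSO controls; CRC fit, curve class.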
HT1080 IDH1KD tx: HT-1080 IDH1 knockdown cell toxicity (counter line); HT-1080 IDH1 knockdown viability, ATP luminescence, 48 h; 360,000 tested, 2% active; Potency, µM (series often up to 46.1 µM), without a hit: at the top dose activity, negative = toxicity, usual class: cytotoxic;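 further: potency means the concentration at half of the fitted maximal effect; 0% = DMSO wells and -100% = cell-free medium wells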
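% activity derives from luminescence (CellTiter-Glo), normalised to DMSO and no-cell wells. HT-1080-IDH1KD cells, 750/well, had 48 h compound exposure at 37 °C.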
HepG2 tox: HepG2 cytotoxicity, counter-screen for TGF-b inhibitors; HepG2 CAGA-GFP viability, ATP luminescence, 18 h; Potency, µM (highest dose often 46.1 µM), for the others: at the highest dose activity change, negative = cytotoxicity, hits mostly cytotoxic; 410,000 tested, 0.76% active; AID 588856; further: potency means the concentration at half of the fitted maximal effect
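HepG2 CAGA-GFP cells (1000/well, DMEM with 1% FBS) received compound, then TGF-beta at 500 pg/mL final, and were incubated 18 hours at 37 degrees C. Viability was read by CellTiter-Glo luminescence. Media-only wells were set as complete cell-killing and DMSO as no toxicity.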
IL1B secr inh: inflammasome signaling inhibition, IL-1 beta readout. THP-1 LPS/ATP IL-1B secretion, AlphaLISA, 16 h; stronger effect = lower value. AID 743279. activity change, % at 57.5 µM. 360,000 tested, 4.7% active; in the data active means activity change below about -50%; inconclusive means mostly about -30% to -49%; further: on the % scale 0 is the no-effect control and ±100 the full control effect
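Secreted IL-1B measured by AlphaLISA bead assay after 16 h compound exposure of THP-1 cells; compounds (final up to 57.5 uM) added 1 h before LPS (250 ng/mL) and ATP (1.25 mM) stimulation; lower signal means less secretion.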
HT1080-NT tox: kills 2HG-producing HT-1080-NT fibrosarcoma cells; HT-1080-NT fibrosarcoma viability, CellTiter-Glo ATP luminescence, 48 h; Potency, µM (highest dose often 46.1 µM), without a hit: top-dose activity, negative = less viability, most hits filed as cytotoxic; 360,000 tested, 1.6% active; AID 686970;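 further: NT is the 2HG producing partner of a matched IDH1 knockdown line; potency means the concentration at half of the fitted maximal effect; 0% = DMSO-treated cells and -100% = media-only wells without cells; nearly all actives have a fitted effect of over 55% in size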
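Luminescent CellTiter-Glo readout after 48 hours of compound exposure at 37 degrees C defined viability of HT-1080-NT cells. Activity was normalized to DMSO wells and cell-free media wells; concentration-response curves were fitted and assigned curve classes.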
Giardia kill: kills Giardia lamblia | Giardia lamblia trophozoite viability | activity change, % at 7.66 µM, hits read low | 340,000 tested, 0.15% active | AID 540267; in the data active means activity change below about -80%; inconclusive means between about -30% and that limit;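 further: parasites exposed to compound for two days anaerobically before the ATP read; on the % scale 0 is the no-effect control and ±100 the full control effect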
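Each well holds 100 Giardia trophozoites and compound. After two days (48 hrs) at 37 deg C in anaerobic conditions, ATP is quantified by luminescence.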
* marks the source's active call; other numbers are inactive results; ? = inconclusive; nt = no result given; ! = a repeat was not active. Compounds with a hit are over-represented: about 6.5% of the library has one in this group of screens. Unless noted, the call rests on the fitted dose curve; in most records, active means well fitted curve in the direction sought with a large enough effect; inconclusive means small, poorly fitted or top-dose-only effect, or another doubt; inactive means no such curve, though single readings can be large; an effect the other way counts as inactive or inconclusive.

SMILES	TGFb inhibitor	HT1080 IDH1KD tx	HepG2 tox	IL1B secr inh	HT1080-NT tox	Giardia kill
CCOC(=O)c1c(C)[nH]c(C)c1S(=O)(=O)N(C)CC(=O)N1CCN(c2ccc(Cl)cc2)CC1	?	nt	-2%	nt	nt	nt
O=C(CN1CCOCCOCCOCC1)Nc1ccccc1	-1%	-4%	-15%	-7	-11%	-12
Cc1ccc(S(=O)(=O)N2CCCCC2CCNC(=O)C(=O)NCc2ccccc2)cc1 (configuration not stated)	-20%	6.5µM*	-3%	-1	7.3µM*	6
CCOC(=O)N1CCN(c2cc(=O)n(C)c(=O)n2C)CC1	15%	22%	32%	4	15%	-17
COc1ccc(Nc2nc(N3CCCC3)c3ccccc3n2)cc1	?	-15%	-83%	-101*	2%	29
NC1=NC[C@@H](CC2CCCCC2)N1CCc1cc(C(F)(F)F)cc(C(F)(F)F)c1	?	?	-93%	-109*	-1%	-19
CCOc1ccccc1-n1c(CN2CCN(C(=O)c3ccco3)CC2)nc2ccccc2c1=O	18%	10µM*	8%	-103*	5.6µM*	15
CN1CCN(c2nc(-c3cccs3)nc3ccccc23)CC1	1%	-22%	-21%	-59*	?	7
CC(C)(C)OC(=O)N1CCC(c2c(C(=O)NCc3ccc4c(c3)OCO4)cnn2-c2ccc(F)cc2F)CC1	13µM*	nt	-19%	nt	nt	nt
Cc1ccc(N2CCN(C(=O)c3cc(-c4ccc(F)cc4)[nH]c3C)CC2C)cc1 (configuration not stated)	?	18µM*	-27%	-59*	23µM*	-12
Cc1nn2c(-c3ccccc3)nnc2c2ccccc12	?	-16%	-30%	-9	-7%	-8
C=C(C)COc1ccc(-c2[nH]ncc2Oc2cccc(OC)c2)c(O)c1	?	?	18µM*	-17	23µM*	-23
COc1ccc(-n2c(=O)cc(N3CCN(c4ccccc4)CC3)[nH]c2=O)cc1	-3%	-1%	9%	22	9%	-5
CCOC(=O)C(Cc1ccccc1)(Cc1ccccc1)C(C)=O	-1%	5%	-1%	-7	8%	6
CCn1c(SCC(=O)c2[nH]c(C)c(C(C)=O)c2C)nnc1-c1ccccc1	?	16µM*	3%	4	-1%	3
O=C(COc1ccccc1Cl)Nc1ccc(CN2CCOCC2)cc1	-16%	-1%	-12%	-14	-6%	51
CCCCCCCCN1C(=O)[C@H](CC(=O)N2CCSCC2)C[C@@]2(C(=O)OC)CCCCC=C12	nt	?	nt	-68*	?	nt
CC(C)C(=O)NNS(=O)(=O)c1ccccc1[N+](=O)[O-]	-3%	4%	16µM*	6	15%	11
Cc1cccc(C(=O)Oc2csc(=S)n2C(=O)c2cccc(C)c2)c1	-17%	4.6µM*	6%	6	7.3µM*	-1
Cc1ccc(Cl)cc1N1CCN(C(=O)c2cn(C)c(=O)c3c2c2ccccc2n3C)CC1	-8%	-1%	-10%	-68*	2%	-6
COc1ccc(OC)c(C2=C[N+](=O)C(C)(C)C(C)(C)N2[O-])c1	5%	10%	-16%	-2	-3%	13
O=C(Nc1cccnc1)c1ccccc1Oc1ccccc1	6%	-2%	-21%	1	3%	3
COC(=O)CS(=O)(=O)c1nnc([C@H](Cc2ccccc2)NC(=O)OC(C)(C)C)o1	?	?	-111%	-102*	?	3
O=C(N/N=C/c1ccc(N2CCOCC2)cc1)c1ccncc1	2%	1%	0%	3	1%	-7
O=C(NCc1cccnc1)c1ccc(COc2ccccc2Br)cc1	-19%	-25%	-13%	-87*	-5%	?
SMILES	TGFb inhibitor	HT1080 IDH1KD tx	HepG2 tox	IL1B secr inh	HT1080-NT tox	Giardia kill
COc1ccc(/C=N/NC(=S)NCCc2ccccc2)cc1	?	-6%	-64%	24	-15%	11
COC(=O)/C(N=Nc1cccc(C(F)(F)F)c1)=C(\C)O	28%	17%	10%	3	14%	7
CCC(=O)N1CCc2cc(CNC(=O)c3ccc(C#N)cc3)ccc21	2%	nt	1%	nt	nt	nt
O=C(O)c1ccccc1SCc1csc(-c2ccccc2)n1	1%	6%	-6%	2	14%	10
COc1ccc(Nc2cc(Nc3ccc(OC)cc3)ncn2)cc1	4%	7%	9%	-2	6%	-22
COc1ccc(C2CC(O)(c3ccccc3)Oc3cc(OC)ccc32)cc1 (configuration not stated)	18µM*	?	13µM*!	?	?	-9
CS(=O)(=O)N(Cc1ccc(C(=O)NC2CCCC2)cc1)c1ccccc1	-2%	5%	-71%	-8	8%	4
O=[N+]([O-])c1cccc(/C=C/c2ccccc2)c1	1%	nt	2%	nt	nt	nt
CCCn1c(CC)nc([N+](=O)[O-])c1S(=O)(=O)c1ccccc1	?	?	11µM*	-104*	?	16
COc1cccc(C(=O)NC2CCCC2)c1	-11%	0%	-1%	-3	-13%	-10
O=C(CCN1C(=O)c2ccccc2S1(=O)=O)N1CCN(c2ccc(F)cc2)CC1	0%	-9%	-4%	18	-2%	-9
COc1ccccc1Cn1c(=S)[nH]c2ccc(Br)cc2c1=O	12%	5%	-18%	40	4%	-24
OCCCCNCc1cc(Br)ccc1OCc1ccccc1	2%	1%	-5%	?	-1%	-4
COc1ccc(-c2cn[nH]c2-c2ccc(OCC(=O)NN)cc2O)cc1OC	5%	-25%	2%	23	?	-14
COc1ccc(CNC(=O)C2=CCN(S(=O)(=O)c3ccc(C)cc3)CC2)cc1	-19%	8%	0%	-3	3%	-15
CCOc1ccccc1Nc1sc(C(=O)c2ccc(Cl)cc2)c(N)c1C(=O)NCCc1ccccc1	-20%	nt	-20%	nt	nt	nt
Cc1ccccc1Nc1nc(NCc2ccco2)c2ccccc2n1	?	15µM*	-37%	-102*	?	-1

From PubChem
